{"source": "PubChem BioAssay (EPA / NIEHS)", "note": "The source made the active and inactive calls. How the source made its calls: active means hit-call score of the fitted dose curve at least 0.9, where 1 is the maximum; inactive means score below 0.9.", "data": [{"target": "Paired box protein Pax-6 (Homo sapiens) (UniProt P26367)", "sequence (P26367 whole entry, looked up)": "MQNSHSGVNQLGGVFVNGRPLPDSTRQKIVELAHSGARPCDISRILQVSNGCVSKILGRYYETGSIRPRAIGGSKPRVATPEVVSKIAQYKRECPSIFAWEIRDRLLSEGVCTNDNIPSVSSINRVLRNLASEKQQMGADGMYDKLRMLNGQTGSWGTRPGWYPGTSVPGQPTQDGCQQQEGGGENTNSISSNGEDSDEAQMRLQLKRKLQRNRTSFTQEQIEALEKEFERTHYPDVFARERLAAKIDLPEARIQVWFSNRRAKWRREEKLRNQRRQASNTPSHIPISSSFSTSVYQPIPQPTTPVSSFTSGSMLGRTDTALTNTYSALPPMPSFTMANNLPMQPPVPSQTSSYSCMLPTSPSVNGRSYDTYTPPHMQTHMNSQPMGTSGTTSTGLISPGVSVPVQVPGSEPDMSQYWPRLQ", "test": "ATG_Pax6_CIS: Attagene CIS-FACTORIAL HepG2 Assay for human Paired Box 6 (PAX6) (AID 2282956)", "settings": "HepG2 CIS-FACTORIAL PAX6 reporter transcription, RNA readout; actives raise or lower the signal", "protocol": "ATG_CIS is a cell-based, multiplexed-readout assay that uses HepG2, a human liver cell line, with measurements taken at 24 hours after chemical dosing in a 24-well plate.ATG_Pax6_CIS is one of 52 assay component(s) measured or calculated from the ATG_CIS assay. It is designed to make measurements of mRNA induction, a form of inducible reporter, as detected with fluorescence intensity signals by Reverse transcription polymerase chain reaction (RT-PCR) and Capillary electrophoresis technology.Data from the assay component ATG_Pax6_CIS was analyzed into 1 assay endpoint. This assay endpoint, ATG_Pax6_CIS, was analyzed with bidirectional fitting relative to DMSO as the negative control and baseline of activity. Using a type of inducible reporter, measures of mRNA for gain or loss-of-signal activity can be used to understand the reporter gene at the transcription factor-level as they relate to the gene PAX6. Furthermore, this assay endpoint can be referred to as a primary readout, because this assay has produced multiple assay endpoints where this one serves a reporter gene function. To generalize the intended target to other relatable targets, this assay endpoint is annotated to the dna binding intended target family, where the subfamily is paired box protein.\nHuman liver HepG2 cells are transiently transfected with multiple reporter transcription units (MRTUs) in 6-well plates using FuGene 6 reagent (Roche; 3 ml FuGene/1 mg DNA). The MRTU constructs are regulated by a cis-regulating element (promoter). […] A major difference between the CIS and TRANS system is that in CIS activities of endogenous TFs are measured, whereas the TRANS assay evaluates changes in activities of exogenous, chimeric NR-Gal4 proteins. […] At the end of 24 hour incubation, total RNA was isolated using TriZol reagent (Invitrogen). The isolated RNA is then reverse-transcribed using oligo(dT) primer and Mo-MLV reverse transcriptase (Invitrogen) with DNAse I (Ambion) treatment for 30 min. The one-tenth of the produced cDNA was amplified by PCR using Taq DNA polymerase (Invitrogen) and two reporter sequence-specific primers. The PCR products were fluorescently labeled by primer extension with 6-arboxyfluorescein (6-FAM) 5'-labeled reporter sequence-specific primer (2 min at 95 C, 20 s at 68 C and 10 min at 72 C) and these products were digested with 5U of HpaI (New England Biolabs) for 2h at 37 C. The fragments were purified using Qiaquick PCR columns (Qiagen), analyzed on an ABI 3130xL genetic analyzer (Applied Biosystems) with peak positions identified by using a set of X-rhodamine (ROX)-labeled MapMarker1000 molecular weight standards (BioVentures). The raw capillary electrophoresis data was processed using Attagraph software (Attagene).", "values": [{"smiles": "CN/C(=N\\[N+](=O)[O-])NCc1cnc(Cl)s1", "outcome": "inactive"}, {"smiles": "CC1(C)C(C=C(Cl)Cl)C1C(=O)OC(C#N)c1cccc(Oc2ccccc2)c1", "note": "(stereo not given)", "outcome": "inactive"}, {"smiles": "O=P(O)(O)CCCl", "outcome": "inactive"}, {"smiles": "O=C(Nc1ccccc1-c1ccc(Cl)cc1)c1cccnc1Cl", "outcome": "inactive"}, {"smiles": "Cc1cc(C)nc(Nc2ccccc2)n1", "outcome": "inactive"}, {"smiles": "CC(C)=CC1C(C(=O)OCc2coc(Cc3ccccc3)c2)C1(C)C", "note": "(stereo not given)", "outcome": "inactive"}, {"smiles": "Nc1c(Cl)c(F)nc(OCC(=O)O)c1Cl", "outcome": "inactive"}, {"smiles": "CC1(C)CON(Cc2ccccc2Cl)C1=O", "outcome": "inactive"}, {"smiles": "O=c1n(Cl)c(=O)n(Cl)c(=O)n1Cl", "outcome": "inactive"}, {"smiles": "CCOP(=S)(OCC)Oc1nc(Cl)n(C(C)C)n1", "outcome": "inactive"}, {"smiles": "CN=C=S", "outcome": "inactive"}, {"smiles": "Cc1ccc(N=CN(C)C=Nc2ccc(C)cc2C)c(C)c1", "outcome": "inactive"}, {"smiles": "COc1cc(Cl)c(OC)cc1Cl", "outcome": "inactive"}, {"smiles": "Nc1c(Cl)c(Cl)nc(C(=O)O)c1Cl", "outcome": "inactive"}, {"smiles": "CCOc1nc(C(Cl)(Cl)Cl)ns1", "outcome": "inactive"}, {"smiles": "CCCCC(C#N)(Cn1cncn1)c1ccc(Cl)cc1", "note": "(stereo not given)", "outcome": "inactive"}, {"smiles": "CNC(=O)N(C)c1nnc(C(C)(C)C)s1", "outcome": "inactive"}, {"smiles": "COC(=O)N(C(=O)N1CO[C@@]2(C(=O)OC)Cc3cc(Cl)ccc3C2=N1)c1ccc(OC(F)(F)F)cc1", "outcome": "inactive"}, {"smiles": "C=CCOC(=O)C(C)(C)OC(=O)c1cc(-n2c(=O)cc(C(F)(F)F)n(C)c2=O)ccc1Cl", "outcome": "inactive"}, {"smiles": "CC(C)N1C(=O)c2ccccc2NS1(=O)=O", "outcome": "inactive"}, {"smiles": "COC(=O)NS(=O)(=O)c1ccc(N)cc1", "outcome": "inactive"}, {"smiles": "CC(C)Nc1nc(Cl)nc(NC(C)C)n1", "outcome": "inactive"}, {"smiles": "CC1(C)CCC(=Cc2ccc(Cl)cc2)C1(O)Cn1cncn1", "note": "(stereo not given)", "outcome": "inactive"}, {"smiles": "O=C(O)c1c(Cl)ccc2cc(Cl)cnc12", "outcome": "inactive"}, {"smiles": "COCC(=O)N(c1c(C)cccc1C)C(C)C(=O)OC", "note": "(stereo not given)", "outcome": "inactive"}, {"smiles": "CC(C)Oc1cccc(NC(=O)c2ccccc2C(F)(F)F)c1", "outcome": "inactive"}, {"smiles": "CO/N=C(/C1=NOCCO1)c1ccccc1Oc1ncnc(Oc2ccccc2Cl)c1F", "AC50": "9.47 µM (active)"}, {"smiles": "CC(C)C1(C)N=C(c2ncccc2C(=O)O)NC1=O", "note": "(stereo not given)", "outcome": "inactive"}, {"smiles": "CCOP(=O)(OCC)Oc1nc(Cl)c(Cl)cc1Cl", "outcome": "inactive"}, {"smiles": "COC(=O)NC(=S)Nc1ccccc1NC(=S)NC(=O)OC", "outcome": "inactive"}, {"smiles": "OC(c1ccc(Cl)cc1)(c1ccc(Cl)cc1)C(Cl)(Cl)Cl", "outcome": "inactive"}, {"smiles": "CS(=O)(=O)c1cc(C(F)(F)F)ccc1C(=O)c1cnoc1C1CC1", "outcome": "inactive"}, {"smiles": "CCCC(=NOCC)C1=C(O)CC(CC(C)SCC)CC1=O", "note": "(stereo not given)", "outcome": "inactive"}, {"smiles": "Cc1nc(N(C)C)nc(OC(=O)N(C)C)c1C", "outcome": "inactive"}, {"smiles": "CNC(=O)Oc1cccc2ccccc12", "outcome": "inactive"}, {"smiles": "Clc1cccc(C(Cl)(Cl)Cl)n1", "outcome": "inactive"}, {"smiles": "CC(C)NC(=O)N1CC(=O)N(c2cc(Cl)cc(Cl)c2)C1=O", "outcome": "inactive"}, {"smiles": "N#CN=C1SCCN1Cc1ccc(Cl)nc1", "outcome": "inactive"}, {"smiles": "CS(=O)(=O)c1ccc(C(=O)C2C(=O)CCCC2=O)c([N+](=O)[O-])c1", "outcome": "inactive"}, {"smiles": "COc1cc(OC)nc(NC(=O)NS(=O)(=O)c2ncccc2OCC(F)(F)F)n1", "outcome": "inactive"}]}]}
